Where “and” joins values, the source holds several entries; their conditions need not be identical. Equal entries are not always repeated. The whole screen tested about 240,000 compounds, of which about 1,300 (0.54%) were called active. Where a call stands in place of a potency, no number is given. About 1% were inconclusive and are not listed. The sample holds actives, similar compounds and a random draw of the others, so the mix is not that of the screen. The call rests on the fitted dose curve; in most records, active means well fitted inhibition curve with a large enough effect; inconclusive means small, poorly fitted or top-dose-only effect; inactive means flat fitted curve, though single readings scatter. Some structures have more than one record in an assay (separate samples or runs), and their calls can disagree.
target: ATP-dependent DNA helicase Q1 (Homo sapiens) (UniProt P46063); test: qHTS Assay for Inhibitors of RecQ-Like Dna Helicase 1 (RECQ1); conditions: RECQ1 DNA unwinding, red fluorescence kinetic read; series mostly up to 57.3 µM; further: nearly all actives have a fitted effect of over 30% in size
Sequence (P46063 whole entry, looked up): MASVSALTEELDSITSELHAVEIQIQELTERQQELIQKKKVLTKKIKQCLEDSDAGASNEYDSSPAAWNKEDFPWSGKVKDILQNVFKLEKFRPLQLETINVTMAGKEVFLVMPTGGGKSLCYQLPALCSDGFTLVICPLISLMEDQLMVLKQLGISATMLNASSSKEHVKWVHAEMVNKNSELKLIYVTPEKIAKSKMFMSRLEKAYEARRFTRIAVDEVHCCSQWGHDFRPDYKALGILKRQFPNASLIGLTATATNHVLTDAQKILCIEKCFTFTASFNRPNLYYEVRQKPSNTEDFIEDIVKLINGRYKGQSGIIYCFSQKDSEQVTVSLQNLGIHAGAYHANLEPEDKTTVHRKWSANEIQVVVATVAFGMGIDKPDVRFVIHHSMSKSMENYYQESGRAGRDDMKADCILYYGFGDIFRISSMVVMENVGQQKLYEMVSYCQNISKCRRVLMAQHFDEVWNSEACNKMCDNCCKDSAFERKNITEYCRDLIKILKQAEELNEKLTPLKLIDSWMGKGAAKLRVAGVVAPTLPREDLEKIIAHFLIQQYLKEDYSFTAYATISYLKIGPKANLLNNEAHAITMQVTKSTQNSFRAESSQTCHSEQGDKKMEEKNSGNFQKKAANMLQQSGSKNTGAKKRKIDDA
Source text: Survival of cells and the faithful propagation of the genome depend on elaborate mechanisms of detecting and repairing DNA damage. Treatment of advanced cancer relies on radiation therapy or chemotherapy, which kill cancer cells by causing extensive DNA damage. It is often found, that cancer cells develop resistance to therapy through enhanced activity of DNA repair functions; this has led to an increased interest in developing drugs that interfere with DNA repair, which could sensitize cancer cells to conventional therapy.
This validation qHTS assay pertains to human RECQ1, which is important in resolving abnormal DNA structures formed during replication or homologous recombination. Shutting down the expression of RECQ1 leads to chromosomal instability and higher radiation sensitivity in cultured cells.
The validation assay was a fluorescence quenching based kinetic qHTS for RECQ1 Helicase DNA unwinding. The activity was measured as ATP-dependent separation of a 20-bp DNA duplex extended by 30-nt single-stranded tails (forked duplex). The forked DNA substrate was tagged with rhodamine fluorophore (carboxytetramethyl rhodamine, TAMRA) and BHQ-2 (Black Hole Quencher 2) dark quencher. Strand separation results in an increase in the fluorescence of TAMRA (excitation 525 nm, emission 598 nm). This substrate construct operates in a red-shifted region where very few compound library members have been noted to fluoresce (PubChem AIDs 593 and 594). An additional feature of the assay is the inclusion of 2.5 ug/ml poly (dIdC), to reduce interference by compounds such as DNA intercalators, a major source of false inhibitors.
Opher Gileadi, Structural Genomics Consortium, University of Oxford
Screening Center PI: Austin, C.P.
Screening Center: NIH Chemical Genomics Center [NCGC]
Three uL of reaction buffer (25 mM Tris-HCl (pH 8.0), 5 mM NaCl, 2 mM MgCl2, 1mM DTT, 0.01% Tween- 20, and 2.5 ug/ml poly(dI-dC), including enzyme (50 nM RECQ1T1), were dispensed into a 1536-well Greiner black assay plate via solenoid-valve based nanoliter dispensers. Compounds (23 nl each in columns 5-48) and control (23 nl each in column 2 as dose-response) were transferred via a Kalypsys pintool equipped with a 1536-pin array. The plates were incubated for 15 min at room temperature, and then 1 ul of substrates (200 nM DNA and 2 mM ATP, final concentrations) was added to start the reaction. The plate was transferred into a ViewLux high-throughput CCD imager where the reaction progress was measured in a discontinuous kinetic mode (two reads spaced 2 hours apart, with intermediate room temperature incubation of the covered assay plate) by using standard red-fluorescence optics (excitation filter 525 nm, emission filter 598 nm). Enzyme-free and vehicle (DMSO) controls were included for signal normalization.
Potency means the concentration at half of the fitted maximal effect.

Row | Structure (SMILES) | Potency | outcome
1 | CCCCc1nn(-c2ccccc2C(F)(F)F)c(=O)n1Cc1ccc(-c2ccccc2S(=O)(=O)NC(=O)c2sccc2C)cc1 | inactive | –
2 | Cc1cc(=O)[nH]c(SCC(=O)Nc2ccc(Br)cc2)n1 | inactive | –
3 | O=c1[nH]c(=O)c2nc3ccccc3nc2[nH]1 | inactive | –
4 | CNC(=O)[C@]1(C(F)(F)F)C[C@H](CCc2ccccc2)CCCO1 | inactive | –
5 | N#C/C(=C\c1ccc(O)c(O)c1)C(N)=O | inactive | –
6 | COCCNC(=O)/C(C#N)=C/c1cccc(OCc2ccccc2)c1 | inactive | –
7 | CCOC(=O)COc1cc(O)c2c(=O)cc(-c3ccccc3)oc2c1 | inactive | –
8 | COc1ccc(C2=Nn3c(nnc3-c3ccccc3O)SC2)cc1 | inactive | –
9 | Cc1cccc(NC(=O)CN2C(=O)c3ccccc3C2=O)c1C | inactive | –
10 | CN(c1ccccc1)c1ccc(/C=c2\s/c(=C(/C#N)C(=O)C(C)(C)C)n(Cc3ccco3)c2=O)cc1 | 17.8 µM (active) | –
11 | C=CCn1c(SCc2csc(C)n2)nc2scc(-c3ccc(C)o3)c2c1=O | inactive | –
12 | CCC1(CC)C(=O)C2=C3C1[C@H](C(=O)OC)C=C(C(=O)OC)C[C@H]3[C@H]1C(=O)N(Cc3ccccc3)C(=O)[C@H]1[C@H]2C (some centres not stated) | inactive | –
13 | CC1CCCC(NC(=O)COC(=O)[C@@H]2CC(O)CN2S(=O)(=O)c2ccc3c(c2)OCCO3)C1C (some centres not stated) | inactive | –
14 | CO[C@@]12[C@@H](COC(N)=O)C3=C(C(=O)C(C)=C(N)C3=O)N1C[C@@H]1N[C@@H]12 | inactive | –
15 | O=C1N/C(=C/c2cccn2-c2ccccc2)C(=O)N1c1cccc(Cl)c1 | inactive | –
16 | O=C1C(c2[nH]c3ccccc3c2O)=Nc2ccccc21 | inactive and 35.5 µM (active) | –
17 | O=c1cc(-c2ccc(O)cc2)oc2c(-c3cc(-c4cc(=O)c5c(O)cc(O)cc5o4)ccc3O)c(O)ccc12 | inactive | –
18 | Cc1cccc(-c2cc(=O)c3cc(C)ccc3o2)c1 | inactive | –
19 | CC(=O)OCC1OC(C#Cc2ccccc2Cl)C=CC1OC(C)=O (configuration not stated) | – | inactive [at 11.5 µM]
20 | O=C(O)C1CC=CC2CCN(C3CCCCC3)C(=O)C21 (configuration not stated) | inactive | –
21 | O=C(NCc1ccccn1)c1cc(Br)ccc1Cl | inactive | –

Row | Structure (SMILES) | Potency | outcome
22 | O=C(O)c1ccc(/C=C2/SC(=S)N(c3cccc(C(F)(F)F)c3)C2=O)cc1 | inactive | –
23 | CC(C)(C)[C@H]1C=C(C(=O)NCc2ccccc2)O[C@@H](OCc2ccc(CO)cc2)C1 | inactive | –
24 | C=C1/C(=C\C=C2\CCCC3(C)C2CCC3C(C)/C=C/C(O)C2CC2)CC(O)CC1O (configuration not stated) | inactive | –
25 | C[C@@H]1C(c2ccc(F)cc2)=NN(c2ccc(Br)cc2)[C@H]1C(=O)N1CCOC1=O | 25.1 µM (active) | –
26 | CC(C)C(=O)N1CCC2(CC1)Oc1ccc(F)cc1C(=O)C21CC(c2ccccc2)=NO1 (configuration not stated) | inactive | –
27 | O=C1CN(Cc2ccccc2)S(=O)(=O)c2ccccc21 | inactive | –
28 | COc1ccc(Cl)cc1C(=O)NNC(=S)NC(=O)/C=C/c1ccco1 | 31.6 µM (active) | –
29 | O=C1c2cccnc2C(=O)N1Cc1cccs1 | inactive | –
30 | C/C(=N\NC(=S)NCc1ccccc1)C1CCCCC1 | inactive | –
31 | CCOC(OCC)OCC | inactive | –
32 | COc1ccc(OC)c(C(=O)c2ccc(C(=O)N3CCN(Cc4csc(C)n4)CC3)cc2)c1 | inactive | –
33 | O=C(Nc1ccc2nccnc2c1)c1ccco1 | inactive | –
34 | O=C(N/N=C/c1ccccn1)c1cccnc1 | inactive | –
35 | COc1ccc(C2/C=C\CN(C(=O)c3ccc(C)cc3)C(Cc3ccccc3)C(=O)N2Cc2ccc(F)cc2)cc1 (configuration not stated) | inactive | –
36 | COc1cccc(-c2cc(=O)c3cc(NC(=O)c4ccc(C)cc4)ccc3[nH]2)c1 | inactive | –
37 | Cn1c2ccccc2c(=O)c2c(O)cccc21 | inactive | –
38 | N#Cc1ccccc1CN1C(=O)S/C(=C/c2cccn2-c2cccc(C(=O)O)c2)C1=O | 28.2 µM (active) | –
39 | C=CCNC(=O)CSc1nc2scc(-c3ccco3)c2c(=O)n1CC=C | inactive | –
40 | CCOC(=O)C1=C(C)N=C2c3ccccc3C(=O)C2C1c1ccc(Br)cc1 (configuration not stated) | inactive | –
41 | Cc1cc(=O)[nH]c(S)c1C#N | 22.4 µM (active) | –
42 | Cc1ccc(C)n1C(Cc1ccccc1)C(=O)O (configuration not stated) | 12.6 µM (active) | –

Row | Structure (SMILES) | Potency | outcome
43 | Oc1cc(O)c2c(c1)OC(c1ccc(O)c(O)c1)C(O)C2 (configuration not stated) | 14.1 µM (active) | –
44 | Cc1c(Cl)cccc1NC(=O)CC1SC(=NCC2CCCO2)NC1=O (configuration not stated) | inactive | –
45 | CC/C=C/C(=O)N1CC2(CC(c3cccc(NC(=O)CC)c3)=NO2)C[C@H]1C(N)=O (some centres not stated) | inactive | –
46 | CC(C)=CCC[C@]1(C)[C@@H](CC=C(C)C)C[C@@]2(CC=C(C)C)C(=O)[C@]1(C(=O)C(C)C)C(=O)C(CC=C(C)C)=C2O | inactive | –
47 | C=C1CCN(Cc2ccc(OC)cc2)S(=O)(=O)c2ccccc21 | inactive | –
48 | COC(=O)C(CC(C)C)NS(=O)(=O)c1cc(Br)ccc1Br (configuration not stated) | inactive | –
49 | Fc1ccc(Cl)cc1-c1nc(Nc2ccncc2)c2nccnc2n1 | inactive | –
50 | CC(C)C1N=C2c3ccccc3N=C(SCC(=O)c3ccc(O)c(O)c3)N2C1=O (configuration not stated) | 14.1 µM (active) | –
51 | Cc1cc2nc3c(=O)n(Cc4ccccc4)c(=O)[nH]c3nc2cc1N | inactive | –
52 | Cc1cc(Cl)ccc1NNC(=O)c1snnc1C | inactive | –
53 | O=C1CSC(=S)N1/N=C/c1ccc(O)c([N+](=O)[O-])c1 | 25.1 µM (active) | –
54 | O=S(O)S(=O)(=O)O | inactive | –
55 | O=C(NCc1ccccn1)c1ccc2nc(-c3ccco3)c(-c3ccco3)nc2c1 | 15.8 µM (active) | –
56 | c1ccc(C2CNCc3c2ccc2ccccc32)cc1 (configuration not stated) | inactive | –
57 | C/C=C(/C)C(=O)Nc1cccc(C2=NOC3(C2)C[C@@H](C(N)=O)N(C(=O)C2(C)CC2)C3)c1 (some centres not stated) | inactive | –
58 | O=C(CSc1ncn[nH]1)NCc1ccc2c(c1)OCO2 | inactive | –
59 | O=C(Nc1ccc(Cl)cc1)Nc1nnc(/C=C/c2ccccc2)s1 | inactive | –
60 | NC(N)=N/N=C/c1ccc(Cl)c([N+](=O)[O-])c1 | inactive | –
61 | CC(C)C(=O)Nc1c(O)c2ccccc2[nH]c1=O | inactive | –
62 | Cc1ccc(-c2nc(SCC(=O)Nc3ccccc3OC(F)F)c3c(C)c(C(=O)O)sc3n2)cc1 | 25.1 µM (active) | –

Source: PubChem BioAssay AID2549 (National Center for Advancing Translational Sciences (NCATS), 2010)
